Measurements taken from ChEMBL document CHEMBL2218924, “A broad activity screen in support of a chemogenomic map for kinase signalling research and drug discovery” (Biochem J, 2013).

Columns and labels:
[1] = target: Tyrosine-protein kinase SYK (Homo sapiens) (UniProt P43405); details: at 10 µM
[2] = target: T1, Mitogen-activated protein kinase kinase kinase 7 (Homo sapiens) (UniProt O43318); details: at 1 µM
T1 sequence (whole entry): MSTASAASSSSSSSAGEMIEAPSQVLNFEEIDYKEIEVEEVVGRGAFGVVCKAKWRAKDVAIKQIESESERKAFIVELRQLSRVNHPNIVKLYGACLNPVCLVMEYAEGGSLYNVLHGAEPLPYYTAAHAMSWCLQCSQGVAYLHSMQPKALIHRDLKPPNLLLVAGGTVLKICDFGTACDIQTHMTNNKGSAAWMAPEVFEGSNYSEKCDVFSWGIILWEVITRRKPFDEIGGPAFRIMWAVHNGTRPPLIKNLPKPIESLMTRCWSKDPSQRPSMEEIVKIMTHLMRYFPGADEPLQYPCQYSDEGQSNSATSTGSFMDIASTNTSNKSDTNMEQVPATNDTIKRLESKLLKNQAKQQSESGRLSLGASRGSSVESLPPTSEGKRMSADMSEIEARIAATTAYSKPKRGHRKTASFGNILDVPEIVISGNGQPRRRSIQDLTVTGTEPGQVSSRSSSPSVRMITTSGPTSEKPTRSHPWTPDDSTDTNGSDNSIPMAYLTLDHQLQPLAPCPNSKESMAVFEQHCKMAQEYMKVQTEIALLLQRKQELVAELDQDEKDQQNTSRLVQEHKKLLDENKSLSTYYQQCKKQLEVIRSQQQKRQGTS

[3] = target: T1, Mitogen-activated protein kinase kinase kinase 7 (Homo sapiens); details: at 10 µM
[4] = target: T2, Serine/threonine-protein kinase TAO1 (Homo sapiens) (UniProt Q7L7X3); details: at 1 µM
T2 sequence (whole entry): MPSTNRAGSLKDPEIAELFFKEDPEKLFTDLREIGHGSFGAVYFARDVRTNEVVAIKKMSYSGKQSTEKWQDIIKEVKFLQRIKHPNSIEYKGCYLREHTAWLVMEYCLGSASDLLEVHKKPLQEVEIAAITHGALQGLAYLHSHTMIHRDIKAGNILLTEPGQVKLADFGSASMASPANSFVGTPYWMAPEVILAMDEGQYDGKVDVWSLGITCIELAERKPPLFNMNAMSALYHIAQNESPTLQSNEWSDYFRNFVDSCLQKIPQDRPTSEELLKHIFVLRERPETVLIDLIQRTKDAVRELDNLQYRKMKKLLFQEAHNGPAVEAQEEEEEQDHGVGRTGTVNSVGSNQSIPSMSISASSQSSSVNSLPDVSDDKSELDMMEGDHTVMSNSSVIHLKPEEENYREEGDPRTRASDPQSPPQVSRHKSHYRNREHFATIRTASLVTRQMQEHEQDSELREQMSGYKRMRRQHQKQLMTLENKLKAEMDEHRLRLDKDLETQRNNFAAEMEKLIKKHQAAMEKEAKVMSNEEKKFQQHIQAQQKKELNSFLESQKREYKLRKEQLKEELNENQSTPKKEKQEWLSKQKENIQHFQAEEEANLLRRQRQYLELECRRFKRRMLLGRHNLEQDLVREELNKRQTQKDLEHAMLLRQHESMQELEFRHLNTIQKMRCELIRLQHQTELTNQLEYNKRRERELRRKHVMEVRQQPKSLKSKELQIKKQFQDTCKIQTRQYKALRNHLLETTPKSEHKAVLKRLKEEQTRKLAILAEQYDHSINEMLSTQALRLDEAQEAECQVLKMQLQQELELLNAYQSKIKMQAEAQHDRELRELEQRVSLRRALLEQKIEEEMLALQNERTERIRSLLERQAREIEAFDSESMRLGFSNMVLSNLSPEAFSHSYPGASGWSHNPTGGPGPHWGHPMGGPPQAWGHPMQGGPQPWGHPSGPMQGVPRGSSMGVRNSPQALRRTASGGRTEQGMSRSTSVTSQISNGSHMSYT

[5] = target: T2, Serine/threonine-protein kinase TAO1 (Homo sapiens); details: at 10 µM
[6] = target: T3, Serine/threonine-protein kinase TAO2 (Homo sapiens) (UniProt Q9UL54); details: at 1 µM
T3 sequence (whole entry): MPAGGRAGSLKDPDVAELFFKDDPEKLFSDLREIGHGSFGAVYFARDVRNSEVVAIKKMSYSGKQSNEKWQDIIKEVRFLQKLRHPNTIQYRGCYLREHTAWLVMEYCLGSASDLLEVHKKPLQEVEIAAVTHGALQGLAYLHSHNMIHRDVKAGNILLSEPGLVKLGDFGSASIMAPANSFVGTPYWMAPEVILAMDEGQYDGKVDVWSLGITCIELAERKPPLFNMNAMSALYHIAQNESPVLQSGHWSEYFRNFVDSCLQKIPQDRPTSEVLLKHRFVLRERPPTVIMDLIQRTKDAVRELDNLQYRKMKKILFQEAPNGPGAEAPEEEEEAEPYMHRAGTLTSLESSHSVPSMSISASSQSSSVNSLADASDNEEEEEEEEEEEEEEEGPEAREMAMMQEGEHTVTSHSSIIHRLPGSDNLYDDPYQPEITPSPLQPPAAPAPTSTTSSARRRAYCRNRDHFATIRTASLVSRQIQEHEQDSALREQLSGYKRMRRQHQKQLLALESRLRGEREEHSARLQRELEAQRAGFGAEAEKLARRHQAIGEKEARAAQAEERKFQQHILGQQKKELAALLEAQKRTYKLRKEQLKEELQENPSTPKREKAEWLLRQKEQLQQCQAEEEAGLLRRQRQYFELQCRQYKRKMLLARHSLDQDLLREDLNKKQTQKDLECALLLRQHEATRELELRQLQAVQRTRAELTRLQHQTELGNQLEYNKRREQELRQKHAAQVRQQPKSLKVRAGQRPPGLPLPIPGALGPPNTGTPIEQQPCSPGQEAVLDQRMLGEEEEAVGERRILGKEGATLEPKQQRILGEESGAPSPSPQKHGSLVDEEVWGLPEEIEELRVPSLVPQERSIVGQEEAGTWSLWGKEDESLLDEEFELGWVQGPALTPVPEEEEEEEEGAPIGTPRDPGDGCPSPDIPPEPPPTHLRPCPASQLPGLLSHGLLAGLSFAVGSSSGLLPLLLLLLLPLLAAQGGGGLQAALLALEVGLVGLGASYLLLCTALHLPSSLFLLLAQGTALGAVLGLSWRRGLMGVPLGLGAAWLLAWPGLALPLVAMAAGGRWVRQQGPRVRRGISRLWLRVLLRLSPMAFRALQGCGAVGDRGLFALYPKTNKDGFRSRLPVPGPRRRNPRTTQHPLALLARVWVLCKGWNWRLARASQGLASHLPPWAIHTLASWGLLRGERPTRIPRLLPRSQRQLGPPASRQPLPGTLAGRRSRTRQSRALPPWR

[7] = target: T3, Serine/threonine-protein kinase TAO2 (Homo sapiens); details: at 10 µM
[8] = target: T4, Serine/threonine-protein kinase TAO3 (Homo sapiens) (UniProt Q9H2K8); details: at 1 µM
T4 sequence (whole entry): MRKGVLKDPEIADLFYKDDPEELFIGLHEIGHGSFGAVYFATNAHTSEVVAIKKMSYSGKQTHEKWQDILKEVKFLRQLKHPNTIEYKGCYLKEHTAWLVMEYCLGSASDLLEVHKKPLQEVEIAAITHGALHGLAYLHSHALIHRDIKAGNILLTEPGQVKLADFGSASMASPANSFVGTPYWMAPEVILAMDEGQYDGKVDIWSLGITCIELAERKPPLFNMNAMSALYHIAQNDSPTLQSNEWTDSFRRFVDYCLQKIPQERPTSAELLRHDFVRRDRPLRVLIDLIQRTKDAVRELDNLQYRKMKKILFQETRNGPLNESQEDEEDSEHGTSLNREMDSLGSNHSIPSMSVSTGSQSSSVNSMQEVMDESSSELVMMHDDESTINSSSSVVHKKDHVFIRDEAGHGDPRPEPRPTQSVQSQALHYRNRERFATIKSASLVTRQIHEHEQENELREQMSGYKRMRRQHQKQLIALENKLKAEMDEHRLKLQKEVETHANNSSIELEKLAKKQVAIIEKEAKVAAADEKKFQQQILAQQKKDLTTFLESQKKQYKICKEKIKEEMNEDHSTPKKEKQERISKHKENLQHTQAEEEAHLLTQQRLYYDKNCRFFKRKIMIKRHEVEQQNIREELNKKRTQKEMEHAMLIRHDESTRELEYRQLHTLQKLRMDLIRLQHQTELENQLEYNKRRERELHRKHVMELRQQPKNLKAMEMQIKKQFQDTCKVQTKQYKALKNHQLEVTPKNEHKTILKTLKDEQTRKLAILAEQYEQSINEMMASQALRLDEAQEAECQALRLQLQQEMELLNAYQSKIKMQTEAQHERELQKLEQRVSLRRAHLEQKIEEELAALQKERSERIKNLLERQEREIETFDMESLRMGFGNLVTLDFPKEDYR

[9] = target: T4, Serine/threonine-protein kinase TAO3 (Homo sapiens); details: at 10 µM
[10] = target: T5, Serine/threonine-protein kinase TBK1 (Homo sapiens) (UniProt Q9UHD2); details: at 1 µM
T5 sequence (whole entry): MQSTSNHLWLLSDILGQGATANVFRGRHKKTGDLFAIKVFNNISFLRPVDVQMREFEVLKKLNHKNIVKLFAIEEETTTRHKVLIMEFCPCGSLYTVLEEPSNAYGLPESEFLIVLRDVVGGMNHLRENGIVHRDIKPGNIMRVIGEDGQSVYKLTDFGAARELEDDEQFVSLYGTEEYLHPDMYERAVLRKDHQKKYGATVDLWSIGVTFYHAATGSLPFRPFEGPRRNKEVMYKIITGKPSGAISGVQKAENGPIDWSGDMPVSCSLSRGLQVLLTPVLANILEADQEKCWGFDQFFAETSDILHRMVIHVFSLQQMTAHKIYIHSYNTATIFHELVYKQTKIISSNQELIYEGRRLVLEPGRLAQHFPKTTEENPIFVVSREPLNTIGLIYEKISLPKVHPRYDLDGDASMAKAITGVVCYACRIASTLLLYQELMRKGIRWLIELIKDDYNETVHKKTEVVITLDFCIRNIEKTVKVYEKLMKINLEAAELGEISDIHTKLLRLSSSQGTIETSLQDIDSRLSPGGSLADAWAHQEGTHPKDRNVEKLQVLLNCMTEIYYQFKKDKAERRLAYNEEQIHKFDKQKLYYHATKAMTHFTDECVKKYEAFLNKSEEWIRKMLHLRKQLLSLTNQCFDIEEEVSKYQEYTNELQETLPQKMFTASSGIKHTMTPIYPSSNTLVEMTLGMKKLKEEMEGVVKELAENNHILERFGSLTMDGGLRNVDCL

Q: `CC(C)(C)n1nc(Cc2cccc3ccccc23)c2c(N)ncnc21` was tested. Which residual activity [1] did it give?
A: 71%

Q: What about the residual activity [2] of the same compound?
A: 86%

Q: What about the residual activity [3] of the same compound?
A: 78%

Q: What about the residual activity [4] of the same compound?
A: 87%

Q: And the residual activity [5]?
A: 50%

Q: What about the residual activity [6] of the same compound?
A: 90%

Q: What about the residual activity [7] of the same compound?
A: 42%

Q: What about the residual activity [8] of the same compound?
A: 92%

Q: What about the residual activity [9] of the same compound?
A: 41%

Q: And the residual activity [10]?
A: 78%
